Screens from PubChem BioAssay.
The list is not random: actives were taken first. Their share in the collection is about 3.2%.
SMARCA2 activ = SMARCA2 (BRM) function activators, primary screen, cell-based, luminescence, high throughput. MG213 cells, MMTV-luciferase reporter, dexamethasone, overnight. activation, % at 9.1 µM. 370,000 compounds, 1% hits; in the data active means activation above about 7.8%;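 further: 0% = vehicle wells and 100% = reference activator wells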
esBAF inh = Bmi1 luciferase reporter increase in mESCs, primary screen, esBAF inhibitor project, mouse ES cells, Bmi1 luciferase knock-in, single point | reporter increase, % at 12.5 µM | 24 h; 100% = twice the neutral-well signal | 350,000 compounds, 2% hits; in the data active means activation above about 40%;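 further: 0% = median of the plate's neutral control wells and 100% = double that signal; a rise in the Bmi1 reporter signal indicates esBAF inhibition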
Dyrk1A ADPGlo = rat Dyrk1A kinase inhibitors, primary screen, biochemical, single point, plate reader; Dual specificity tyrosine-phosphorylation-regulated kinase 1A (Rattus norvegicus), Q63470; ADP-Glo luminescence, NFATc1 peptide; inhibition, % at 12.5 µM; 310,000 compounds, 0.43% hits; AID 504441, 2011; in the data active means inhibition above about 50%;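 further: plate controls were vehicle with enzyme for no effect and no enzyme for full effect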
Rtt109 HAT inh = inhibitors of C. albicans Rtt109/Vps75 HAT, primary screen, biochemical, ThioGlo CoA-SH fluorescence, plate reader. purified Rtt109/Vps75, 4 h. AID 540336, 2011. Histone acetyltransferase RTT109 (Candida albicans (strain SC5314 / ATCC MYA-2876)), …. inhibition, % at 34.9 µM. 330,000 compounds, 0.16% hits;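 active means inhibition of at least 50% in every replicate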
Target sequence (Q5AAJ8 whole entry, looked up): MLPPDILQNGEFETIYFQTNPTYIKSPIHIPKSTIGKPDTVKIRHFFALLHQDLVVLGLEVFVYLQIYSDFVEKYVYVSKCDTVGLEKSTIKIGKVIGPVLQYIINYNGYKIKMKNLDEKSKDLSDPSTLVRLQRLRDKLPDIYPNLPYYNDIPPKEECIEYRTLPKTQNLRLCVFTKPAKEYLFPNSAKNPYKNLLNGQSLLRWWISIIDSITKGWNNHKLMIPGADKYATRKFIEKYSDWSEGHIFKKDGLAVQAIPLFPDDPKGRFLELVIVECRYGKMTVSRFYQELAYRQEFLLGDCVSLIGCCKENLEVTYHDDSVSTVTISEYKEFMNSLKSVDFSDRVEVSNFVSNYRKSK
CDK5 p35 inh = inhibitors of human CDK5/p35 kinase, primary screen, biochemical, single concentration; Recombinant CDK5/p35, ADP-Glo luminescence, 60 min; inhibition, % at 10 µM; 330,000 compounds, 0.01% hits; Cyclin-dependent kinase 5 (Homo sapiens) + Cyclin-dependent kinase 5 activator 1 (Homo …; AID 488839, 2010;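 active means highest replicate inhibition of at least 50% and at least 75% of replicates reaching 50%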;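 further: plate controls were DMSO neutral control for no effect and GW8510 at 10 µM for full effect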
dFosB activator = activators of delta FosB homodimer, primary screen, biochemical, fluorescence polarization, TAMRA-CDK5 oligo, single point | purified delta FosB; percent of positive-control signal above neutral wells | AID 493131, 2011 | Protein FosB (Mus musculus), P13346 | 340,000 compounds, 0.99% hits | activation, % at 25 µM;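 active means mean activation above about 17%, with every replicate also reaching it, limit read from the data, passing the limit was not always enough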
* marks the source's active call; other numbers are inactive results.

COc1ccccc1NC(=O)N[C@H]1CC[C@H](CCNS(=O)(=O)c2ccc(F)cc2)O[C@@H]1CO was read as esBAF inh 1.9.
For CCNC(=O)COC(=O)c1cc(=O)[nH]c2ccccc12 the results were SMARCA2 activ -4.0, esBAF inh 1.5, Dyrk1A ADPGlo -0.4, Rtt109 HAT inh -17.6, CDK5 p35 inh -1.4 and dFosB activator -0.6.
`O=C(OCc1cccc(F)c1)c1ccc2c(c1)-c1ccccc1C2=O` gave SMARCA2 activ -0.4, esBAF inh -0.6, Dyrk1A ADPGlo -1.9, Rtt109 HAT inh 7.8, CDK5 p35 inh 2.8 and dFosB activator -15.6.
`COc1ccc2c(c1)oc1c(SCc3nc4ccccc4[nH]3)nc(C)nc12` gave SMARCA2 activ 5.4, esBAF inh 68.2*, Dyrk1A ADPGlo -1.3, Rtt109 HAT inh -0.5, CDK5 p35 inh 0.8 and dFosB activator -7.7.
Screening COc1ccc(/C=C(/C#N)S(=O)(=O)c2ccc(C)cc2)cc1 returned SMARCA2 activ -1.4, esBAF inh -8.0, Dyrk1A ADPGlo -5.9, Rtt109 HAT inh 1.1, CDK5 p35 inh 3.6 and dFosB activator -11.6.
CCCOc1cccc(-c2nn(-c3ccccc3)cc2/C=C(\C#N)C(=O)NCCCn2ccnc2)c1 was read as SMARCA2 activ -1.3, Dyrk1A ADPGlo 6.2, Rtt109 HAT inh -4.6, CDK5 p35 inh 0.1 and dFosB activator -1.5.
`C[C@H](NC(=O)C[C@@H]1C[C@@H]2c3cc(NC(=O)CN(C)C)ccc3O[C@@H]2[C@H](CO)O1)c1ccccc1` gave esBAF inh 1.5.
`O=[N+]([O-])c1ccccc1C=NNc1ccccc1` gave SMARCA2 activ 7.2, esBAF inh 91.5*, Dyrk1A ADPGlo 6.3, Rtt109 HAT inh 0.8, CDK5 p35 inh -4.2 and dFosB activator -1.2.
Screening Cc1ccc(O)c(C2=Nc3ccccc3C2(C)C)c1 returned SMARCA2 activ 0.0, esBAF inh 66.9*, Dyrk1A ADPGlo 0.1, Rtt109 HAT inh -2.2, CDK5 p35 inh -2.0 and dFosB activator 0.9.
Screening C[C@@H]1CN([C@@H](C)CO)C(=O)c2cc(NC(=O)NC3CCCCC3)ccc2O[C@@H](C)CCCCO[C@H]1CN(C)S(=O)(=O)c1cn(C)cn1 returned esBAF inh -2.1.
Screening CNC(=O)C[C@@H]1CC[C@H]2[C@@H](COc3ccc(NC(=O)c4cscn4)cc3C(=O)N2C)O1 returned esBAF inh 0.4.
`COc1ccccc1N1CCN(C(=O)CSc2ccccc2)CC1` gave SMARCA2 activ 2.7, esBAF inh 48.9*, Dyrk1A ADPGlo 1.9, Rtt109 HAT inh -0.3, CDK5 p35 inh -1.0 and dFosB activator -0.4.
`C[C@@H]1CCCCO[C@H](CN(C)CC2CC2)[C@H](C)CN([C@@H](C)CO)C(=O)c2cc(NC(=O)c3ccccc3)ccc2O1` gave esBAF inh -1.2.
Cc1ccc(-c2cc3ccccc3nc2N)cc1 was read as SMARCA2 activ -1.3, esBAF inh 46.9*, Dyrk1A ADPGlo 22.7, Rtt109 HAT inh 6.1, CDK5 p35 inh 3.2 and dFosB activator -4.1.
`O=C(COc1cccc2cccnc12)N/N=C/c1ccccc1O` gave SMARCA2 activ -4.5, Dyrk1A ADPGlo -2.8, Rtt109 HAT inh -4.7, CDK5 p35 inh -1.5 and dFosB activator 5.4.
Screening Cc1ccc(NC(=O)c2cc(-c3ccco3)on2)cc1C returned SMARCA2 activ 5.9, esBAF inh 47.4*, Dyrk1A ADPGlo -8.6, Rtt109 HAT inh 8.6, CDK5 p35 inh 1.0 and dFosB activator -11.8.
For Cc1cc(C)c2oc(-c3cccc(N)c3)nc2c1 the results were SMARCA2 activ 3.0, esBAF inh 55.0*, Dyrk1A ADPGlo 5.8, Rtt109 HAT inh 3.2, CDK5 p35 inh -4.4 and dFosB activator -5.7.
